# HSF1 activator: increases HSF-1 driven luciferase reporter signal; 300,000 compounds, 1.7% hits; NIH3T3-HGL HSF-1 luciferase reporter, MG132, 8 h; 100% = twice DMSO control signal; AID 504408; activation, % at 9 µM;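 active = mean replicate activation of at least 50% with a set share of replicates each reaching 50%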;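 note: 0% = median of the neutral control wells and 100% = twice that signal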
# dFosB activator: enhances mouse delta FosB homodimer DNA binding | P13346 | purified delta FosB, TAMRA-CDK5 oligo fluorescence polarization; percent of positive-control signal above neutral wells | activation, % at 25 µM | 340,000 compounds, 0.99% hits | AID 493131;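 active = mean activation above about 17%, with every replicate also reaching it, limit read from the data, passing the limit was not always enough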
# Target sequence (P13346 whole entry, looked up): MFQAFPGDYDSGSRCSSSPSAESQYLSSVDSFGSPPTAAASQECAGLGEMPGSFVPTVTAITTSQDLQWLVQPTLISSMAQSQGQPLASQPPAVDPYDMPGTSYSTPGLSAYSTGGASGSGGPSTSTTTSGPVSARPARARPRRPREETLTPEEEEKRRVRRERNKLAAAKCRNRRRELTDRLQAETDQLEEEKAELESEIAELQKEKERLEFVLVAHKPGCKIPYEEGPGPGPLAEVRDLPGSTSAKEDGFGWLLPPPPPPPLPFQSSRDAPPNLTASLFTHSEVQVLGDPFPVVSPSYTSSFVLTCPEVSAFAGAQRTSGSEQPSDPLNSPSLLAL
# HSF1 inhib: HSF1 inhibition. NIH3T3-HGL HSE-luciferase, MG132-induced, luminescence 8 h; stronger effect = lower value. activity change, negative = inhibition, % at 7.5 µM (by protocol). 300,000 compounds, 0.77% hits;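 active = more than half of replicate wells show activity change below -50%, luminescence cut by over half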;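 note: luciferase reports HSF-1 transcriptional activity via heat shock element; 0% = median of DMSO wells and -100% = zero luminescence signal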
# Platelet DG rel: platelet dense granule release activity; human platelet-rich plasma, SFLLRN dense granule ATP release, luminescence; 300,000 compounds, 0.22% hits; AID 1663; inhibition, %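 (compounds screened at 7.5 µM in platelet-rich plasma)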;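 active = mean replicate score, as percent of positive control, at or above 50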
# MPTP inh: permeability transition pore inhibition; 360,000 compounds, 1.4% hits; AID 602449; isolated mouse mitochondria, Ca2+ swelling absorbance, 30 min; inhibition, % at 10 µM;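 active = inhibition of 50% or more, scaled per plate between neutral and stimulator controls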;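 note: 0% = DMSO wells given calcium and 100% = 1 mM EGTA wells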
# HSP90 refold inh: blocks HSP90-mediated luciferase refolding in reticulocyte lysate. inhibition, % at 5.6 µM. Rabbit reticulocyte lysate, luciferase refolding luminescence, 3 h. 290,000 compounds, 0.91% hits;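 active = inhibition above the screen-wide mean plus 3 SD, computed separately per campaign, cut at about 16% in these data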;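 note: 0% = DMSO wells and 100% = 60 µM geldanamycin wells; inhibitors lower the luminescence because luciferase stays unfolded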
# Numbers without * were called inactive; x = no result shown. Shown are actives, neighbours in structure and some others; about 4.9% of the full set was active somewhere.
SMILES,HSF1 activator,dFosB activator,HSF1 inhib,Platelet DG rel,MPTP inh,HSP90 refold inh
Cc1cc(C)c(N(C(=O)c2csnn2)C(C(=O)NC2CCCC2)c2ccncc2)c(C)c1 (stereo not drawn),-82,2,-76*,0,2,-5
CCOC(=O)CSc1nc2c(sc3ccc([N+](=O)[O-])cc32)c(=O)n1Cc1ccco1,254*,-6,162,12,2,-4
CC(C)(C)OC(=O)C[C@@H]1C/C=C\C[C@@H](CC(=O)N(CCO)Cc2ccccc2)C(=O)N2CCC[C@@H]2COC1=O,x,-9,x,x,0,x
CC(=O)c1cc(-c2ccccc2)n(CC(=O)Nc2cc(C)cc(C)c2)c1C,5,33*,4,26,7,0
CCOc1ccc2nc(NC(=O)NC3CCCCC3)sc2c1,8,-2,18,10,4,5
COc1ccc(C2CC(c3ccccc3)=NN2C(=O)COC(=O)c2cccnc2Cl)cc1 (stereo not drawn),7,0,11,-1,3,5
CC(C)N(C(C)C)S(=O)(=O)c1ccc(N2CCc3ccccc3C2)nc1,130*,-2,67,-10,-2,8
ON=C1c2ccccc2-c2ccccc21,57*,-17,20,-4,-1,3
N#Cc1ccc(CSc2ccccn2)c(Cl)c1,50,0,21,-1,0,0
O=C(NC(=S)N1CCN(C/C=C/c2ccccc2)CC1)c1ccc(Cl)nc1,69*,-14,38,2,2,-1
CC(C)(C)n1ncc2c(=O)n(CC(=O)NCc3ccco3)cnc21,24,-3,11,1,1,4
Cc1cccc(N2C(=O)CS/C2=N\NC(=O)c2ccc(Br)cc2)c1C,-78,1,-72*,-6,-1,3
C=C1CCN([C@H](C(=O)NCc2ccc(Cl)cc2)C(C)C)S(=O)(=O)c2ccccc21,x,-5,x,x,0,x
Cc1ccc(CN2CCN(Cc3cccc(OCCO)c3)CC2CCO)o1 (stereo not drawn),-89,-6,-86*,-8,0,5
CCN(CC)S(=O)(=O)c1cc(NC(=O)c2ccc(-n3cncn3)c([N+](=O)[O-])c2)ccc1C,17,-10,1,8,0,-1
Cc1cccc(-n2cc(CN3CCN(Cc4nccn4C)CC3)c(-c3cccc(F)c3)n2)c1,65*,7,28,4,-1,-1
Cc1cc(=O)c(C(=O)Nc2cccc(C(=O)NC3CC3)c2)nn1-c1ccccc1,x,x,x,x,1,x
O=C(NC(=S)Nc1ccc2c(c1)OCO2)c1ccccc1,57*,-7,26,0,0,-1
Cc1cc(=O)c2c(C)ccc(C)c2[nH]1,-2,2,-5,1,0,-2
O=C(Nc1cccc(S(=O)(=O)N2CCCCC2)c1)c1ccccn1,-5,-6,2,-3,-4,-2
COc1ccc(-c2cc(CCCC(=O)NCCc3ccc(OC)cc3OC)no2)cc1,62*,-3,37,2,2,-1
Cc1ccc(CN2C(=O)CCC2(C)c2nnnn2Cc2ccccc2)cc1 (stereo not drawn),x,x,x,x,-1,x
COc1ccc(NC(=O)c2ccco2)cc1N,-63,-7,-57*,-1,0,-3
S=C(N/N=C/c1ccco1)NC1CC2CCC1C2 (stereo not drawn),58*,-9,30,0,0,3
COc1ccc(C(=O)Nc2ccc(S(=O)(=O)N3CCOCC3)cc2)cc1OC,26,-5,-4,33,-1,-2
SMILES,HSF1 activator,dFosB activator,HSF1 inhib,Platelet DG rel,MPTP inh,HSP90 refold inh
COc1ccc(O)c(C2=Nc3ccccc3N=C(c3cccs3)C2)c1,-72,-2,-63*,-1,0,-5
Cc1ccc(N2CC(C(=O)Nc3nnc(SCCN4CCOCC4)s3)CC2=O)cc1 (stereo not drawn),-65,-8,-55*,-16,0,1
CC/C(=N/N=C(/CC)c1ccc(O)cc1)c1ccc(O)cc1,-20,6,0,-3,10,x
CC(=O)Oc1ccc(Cn2cnc3cc4ccccc4cc32)cc1,68*,-10,40,-12,7,0
COc1ccc(CC(=O)N[C@@H](CCSC)C(=O)N2CCC3(CC2)NCCc2[nH]cnc23)cc1,-11,-5,5,11,-2,-2
Cc1ccc(S(=O)(=O)N(C)CC(=O)Nc2nc3ccccc3s2)cc1,19,-1,0,0,1,-1
COc1ccc(-c2cc(C(F)(F)F)nc(S(=O)(=O)CCCC(=O)Nc3cc(C)on3)n2)cc1OC,223*,-5,226,-1,1,0
C1CCC(Nc2nnnn2C2CCCCC2)CC1,-65,-9,-59*,-44,-1,0
Cc1ccc(SCCNC(=O)CN(c2ccc3c(c2)OCO3)S(C)(=O)=O)cc1,3,-10,-10,0,-3,1
Cc1oc2c(C)c(O)ccc2c(=O)c1-c1cnn(-c2ccccc2)c1,3,14,0,0,12,1
CC(=O)Nc1ccc(OCCOc2ccc(/C=C3\C(=N)N4N=C(C)SC4=NC3=O)cc2)cc1,7,2,1,-3,1,-4
COc1ccc([N+](=O)[O-])cc1NC(=O)Nc1ccc(OC)c(OC)c1,13,-14,2,-2,0,3
CC(C)NS(=O)(=O)c1ccc(OCC(=O)N2CCCC2)c(Cl)c1,-62,1,-53*,-34,-1,-2
Cc1nn(C)c(Oc2ccccc2)c1CCNC(=O)C(C)(C)C,-11,4,4,-5,-1,-5
CCOC(=O)c1c(C)n(CCOc2ccccc2)c2ccc(O)cc12,69*,-8,28,-7,1,9
CCCN(C)C1CN(Cc2cn(Cc3ccccc3)nn2)S(=O)(=O)C1 (stereo not drawn),x,x,x,x,-1,x
Cc1ccc(NC(=O)c2sc(N)nc2C)cc1,6,0,9,0,4,-3
COc1c(C(=O)Nc2ccccc2N2CCOCC2)cc2ccccc2c1Br,4,-7,-10,-1,3,-2
COc1ccc(-c2ccc3c(=O)cc(-c4ccsc4)oc3c2)cn1,x,-141,x,x,0,x
COc1cccc(/C=N/NC(=O)NC23CC4CC(CC(C4)C2)C3)c1O,11,x,15,0,28,x
CSCC[C@H](NS(=O)(=O)c1ccc(C(C)=O)cc1)c1nnc2ccccn12,-2,-6,-5,4,0,-1
Cc1cn(CC(=O)NCCN2CCOCC2)c(=O)[nH]c1=O,x,-2,x,x,0,x
C=CCN1c2ccccc2[C@]23C[C@@H](C(=O)OC)N(C(=O)OCC)C2=NC(C(=O)OC)=C(C(=O)OC)[C@H]13,1,2,1,-1,-3,x
CCc1c(C2(O)CCCCC2)[nH]c2ccc(C(F)(F)F)cc12,-23,-6,-3,4,21,0
Cc1ccc(CNc2nc3ccccc3n2C)cc1,46,7,11,14,0,15
CCCc1cc(=O)oc2cc(OCC(=O)N3C[C@H]4C[C@@H](C3)c3cccc(=O)n3C4)c(Cl)cc12,57*,-10,36,-6,-1,-6
Cc1ccnc2nc(C(=O)Nc3nc4ccccc4s3)nn12,14,-4,7,23,1,7

# High-throughput results deposited in PubChem by several laboratories.
